{"source": "ChEMBL document CHEMBL1157539", "about": "“Thousands of chemical starting points for antimalarial lead identification” (Nature, 2010)", "assay_type_in_all_cases": "functional", "key": {"Plasmodium falciparum [1]": {"system": "Plasmodium falciparum", "experiment": "GSK_TCMDC: Inhibition of Plasmodium falciparum 3D7 in whole red blood cells, using parasite LDH activity as an index of growth. Test compounds present at 2uM"}, "Plasmodium falciparum [2]": {"system": "Plasmodium falciparum", "experiment": "GSK_TCMDC: Inhibition of Plasmodium falciparum Dd2 in whole red blood cells, using parasite LDH activity as an index of growth. Test compounds present at 2uM"}, "HepG2": {"system": "HepG2", "experiment": "GSK_TCMDC: Percent inhibition of human HepG2 cell line. Test compounds present at 10uM."}}}
{"smiles": "O=C(Nc1ccc(-c2cccc(-c3nc4cc(C(F)(F)F)ccc4[nH]3)c2)cc1)Nc1ccc(Cl)c(Cl)c1", "values": [{"measurement": "Inhibition", "setting": "Plasmodium falciparum [1]", "result": 98, "unit": "%"}, {"measurement": "Inhibition", "setting": "Plasmodium falciparum [2]", "result": 23, "unit": "%"}, {"measurement": "Inhibition", "setting": "HepG2", "result": 42, "unit": "%"}]}
{"smiles": "O=C(O)C(F)(F)F.Oc1ccc(CCNc2nc(NCCCOc3cc(CN4CCCCC4)ccc3F)nc(N3CCNCC3)n2)cc1", "values": [{"measurement": "Inhibition", "setting": "Plasmodium falciparum [1]", "result": 100, "unit": "%"}, {"measurement": "Inhibition", "setting": "Plasmodium falciparum [2]", "result": 0, "unit": "%"}, {"measurement": "Inhibition", "setting": "HepG2", "result": 30, "unit": "%"}]}
{"smiles": "COc1ccc2ncc(F)c(CCN3CCC4(CC3)COC(c3cc5c(cn3)OCCO5)=N4)c2n1.O=C(O)C(=O)O", "values": [{"measurement": "Inhibition", "setting": "Plasmodium falciparum [1]", "result": 89, "unit": "%"}, {"measurement": "Inhibition", "setting": "Plasmodium falciparum [2]", "result": 83, "unit": "%"}, {"measurement": "Inhibition", "setting": "HepG2", "result": 79, "unit": "%"}]}
{"smiles": "O=C(Cc1ccc(NC(=O)c2ccc(O)c(-c3ccc(Cl)c(Cl)c3)c2)cc1)NCCN1CCCCC1", "values": [{"measurement": "Inhibition", "setting": "Plasmodium falciparum [1]", "result": 95, "unit": "%"}, {"measurement": "Inhibition", "setting": "Plasmodium falciparum [2]", "result": 63, "unit": "%"}, {"measurement": "Inhibition", "setting": "HepG2", "result": 12, "unit": "%"}]}
{"smiles": "CCCCCCN1CCCN(Cc2ccc(C(=O)Nc3ccc(C)c(F)c3)cc2)CC1.O=C(O)C(F)(F)F", "values": [{"measurement": "Inhibition", "setting": "Plasmodium falciparum [1]", "result": 92, "unit": "%"}, {"measurement": "Inhibition", "setting": "Plasmodium falciparum [2]", "result": 58, "unit": "%"}, {"measurement": "Inhibition", "setting": "HepG2", "result": 47, "unit": "%"}]}
{"smiles": "Cc1ccc(C(=O)Cn2nc(-c3ccc(C)c(S(=O)(=O)N4CCCCC4)c3)ccc2=O)cc1", "values": [{"measurement": "Inhibition", "setting": "Plasmodium falciparum [1]", "result": 99, "unit": "%"}, {"measurement": "Inhibition", "setting": "Plasmodium falciparum [2]", "result": 76, "unit": "%"}, {"measurement": "Inhibition", "setting": "HepG2", "result": 6, "unit": "%"}]}
{"smiles": "Cc1cc(=NN=Cc2ccc(Cl)cc2)c2cc(C(F)(F)F)ccc2[nH]1", "values": [{"measurement": "Inhibition", "setting": "Plasmodium falciparum [1]", "result": 91, "unit": "%"}, {"measurement": "Inhibition", "setting": "Plasmodium falciparum [2]", "result": 32, "unit": "%"}, {"measurement": "Inhibition", "setting": "HepG2", "result": 0, "unit": "%"}]}
{"smiles": "CC(=O)Nc1cccc(-c2cn(-c3ccc(OCc4cccc(F)c4)c(Cl)c3)c3ncncc23)c1", "values": [{"measurement": "Inhibition", "setting": "Plasmodium falciparum [1]", "result": 100, "unit": "%"}, {"measurement": "Inhibition", "setting": "Plasmodium falciparum [2]", "result": 66, "unit": "%"}, {"measurement": "Inhibition", "setting": "HepG2", "result": 7, "unit": "%"}]}
{"smiles": "CC(C)(c1ccccc1)c1ccc(O)c(CN2CCOCC2)c1", "values": [{"measurement": "Inhibition", "setting": "Plasmodium falciparum [1]", "result": 99, "unit": "%"}, {"measurement": "Inhibition", "setting": "Plasmodium falciparum [2]", "result": 88, "unit": "%"}, {"measurement": "Inhibition", "setting": "HepG2", "result": 0, "unit": "%"}]}
{"smiles": "COc1ccc(-c2ccc(NC(=O)c3ccc(F)cc3)cc2)cc1CNC(C)C.O=C(O)C(F)(F)F", "values": [{"measurement": "Inhibition", "setting": "Plasmodium falciparum [1]", "result": 97, "unit": "%"}, {"measurement": "Inhibition", "setting": "Plasmodium falciparum [2]", "result": 28, "unit": "%"}, {"measurement": "Inhibition", "setting": "HepG2", "result": 24, "unit": "%"}]}
{"smiles": "CCCCCCc1c(C)nc2cc(OC)ccc2c1O", "values": [{"measurement": "Inhibition", "setting": "Plasmodium falciparum [1]", "result": 97, "unit": "%"}, {"measurement": "Inhibition", "setting": "Plasmodium falciparum [2]", "result": 97, "unit": "%"}, {"measurement": "Inhibition", "setting": "HepG2", "result": 10, "unit": "%"}]}
{"smiles": "COC(=O)c1ccc(CCC(C)NCC(O)c2cccc(C(F)(F)F)c2)cc1.Cl", "note": "(configuration not stated)", "values": [{"measurement": "Inhibition", "setting": "Plasmodium falciparum [1]", "result": 99, "unit": "%"}, {"measurement": "Inhibition", "setting": "Plasmodium falciparum [2]", "result": 99, "unit": "%"}, {"measurement": "Inhibition", "setting": "HepG2", "result": 16, "unit": "%"}]}
{"smiles": "Cc1nc(NCc2ccccc2)cc(NCC(O)c2ccc(O)cc2)n1", "note": "(configuration not stated)", "values": [{"measurement": "Inhibition", "setting": "Plasmodium falciparum [1]", "result": 85, "unit": "%"}, {"measurement": "Inhibition", "setting": "Plasmodium falciparum [2]", "result": 10, "unit": "%"}, {"measurement": "Inhibition", "setting": "HepG2", "result": 5, "unit": "%"}]}
{"smiles": "CC(=O)Oc1c(C2CCN(CCCCNC(=O)c3ccc(NC(=O)c4ccc(Cl)cc4)cc3)CC2)ccc2c1CCCC2", "values": [{"measurement": "Inhibition", "setting": "Plasmodium falciparum [1]", "result": 100, "unit": "%"}, {"measurement": "Inhibition", "setting": "Plasmodium falciparum [2]", "result": 80, "unit": "%"}, {"measurement": "Inhibition", "setting": "HepG2", "result": 21, "unit": "%"}]}
{"smiles": "Cc1ccc(Nc2nc(C)cc(NC3CCN(C)CC3)n2)cc1", "values": [{"measurement": "Inhibition", "setting": "Plasmodium falciparum [1]", "result": 100, "unit": "%"}, {"measurement": "Inhibition", "setting": "Plasmodium falciparum [2]", "result": 21, "unit": "%"}, {"measurement": "Inhibition", "setting": "HepG2", "result": 14, "unit": "%"}]}
{"smiles": "COc1ccc2nccc(N3CCCN(CCNS(=O)(=O)c4ccc5c(c4)NC(=O)CS5)CC3)c2n1.Cl", "values": [{"measurement": "Inhibition", "setting": "Plasmodium falciparum [1]", "result": 97, "unit": "%"}, {"measurement": "Inhibition", "setting": "Plasmodium falciparum [2]", "result": 15, "unit": "%"}, {"measurement": "Inhibition", "setting": "HepG2", "result": 0, "unit": "%"}]}
{"smiles": "CCCCCN1CCCN(Cc2cccc(NC(=O)c3ccc(-c4ccccc4)cc3)c2)CC1.O=C(O)C(F)(F)F", "values": [{"measurement": "Inhibition", "setting": "Plasmodium falciparum [1]", "result": 95, "unit": "%"}, {"measurement": "Inhibition", "setting": "Plasmodium falciparum [2]", "result": 15, "unit": "%"}, {"measurement": "Inhibition", "setting": "HepG2", "result": 23, "unit": "%"}]}
{"smiles": "O=C(Nc1cccc(-c2nn3ccccc3c2-c2ccnc(Nc3ccc(C(=O)N4CCOCC4)cc3)n2)c1)c1c(F)cccc1F", "values": [{"measurement": "Inhibition", "setting": "Plasmodium falciparum [1]", "result": 99, "unit": "%"}, {"measurement": "Inhibition", "setting": "Plasmodium falciparum [2]", "result": 97, "unit": "%"}, {"measurement": "Inhibition", "setting": "HepG2", "result": 72, "unit": "%"}]}
{"smiles": "CCCn1cc2c(ccc3nc(N)nc(N)c32)n1", "values": [{"measurement": "Inhibition", "setting": "Plasmodium falciparum [1]", "result": 95, "unit": "%"}, {"measurement": "Inhibition", "setting": "Plasmodium falciparum [2]", "result": 0, "unit": "%"}, {"measurement": "Inhibition", "setting": "HepG2", "result": 65, "unit": "%"}]}
{"smiles": "COc1ccc2nc(-c3cc(-c4ccc(NC(=O)C(C)C)cc4)cnc3N)[nH]c2c1", "values": [{"measurement": "Inhibition", "setting": "Plasmodium falciparum [1]", "result": 100, "unit": "%"}, {"measurement": "Inhibition", "setting": "Plasmodium falciparum [2]", "result": 47, "unit": "%"}, {"measurement": "Inhibition", "setting": "HepG2", "result": 43, "unit": "%"}]}
{"smiles": "COc1ccc2nccc([C@@H](O)CN3CCC(NCc4cc5ccccc5nn4)CC3)c2c1.O=C(O)C(=O)O", "values": [{"measurement": "Inhibition", "setting": "Plasmodium falciparum [1]", "result": 94, "unit": "%"}, {"measurement": "Inhibition", "setting": "Plasmodium falciparum [2]", "result": 16, "unit": "%"}, {"measurement": "Inhibition", "setting": "HepG2", "result": 5, "unit": "%"}]}
{"smiles": "CCc1c(CCNCCCC(C)CCNCCc2ccc(OC)c(OC)c2CC)ccc(OC)c1OC.Cl", "note": "(configuration not stated)", "values": [{"measurement": "Inhibition", "setting": "Plasmodium falciparum [1]", "result": 100, "unit": "%"}, {"measurement": "Inhibition", "setting": "Plasmodium falciparum [2]", "result": 27, "unit": "%"}, {"measurement": "Inhibition", "setting": "HepG2", "result": 99, "unit": "%"}]}
{"smiles": "CCCCCCNc1c2ccccc2nc2ccccc12.Cl", "values": [{"measurement": "Inhibition", "setting": "Plasmodium falciparum [1]", "result": 97, "unit": "%"}, {"measurement": "Inhibition", "setting": "Plasmodium falciparum [2]", "result": 32, "unit": "%"}, {"measurement": "Inhibition", "setting": "HepG2", "result": 24, "unit": "%"}]}
{"smiles": "CCN(CC)C(=S)N/N=C1/C(=O)Nc2c(C)cccc21", "values": [{"measurement": "Inhibition", "setting": "Plasmodium falciparum [1]", "result": 94, "unit": "%"}, {"measurement": "Inhibition", "setting": "Plasmodium falciparum [2]", "result": 69, "unit": "%"}, {"measurement": "Inhibition", "setting": "HepG2", "result": 28, "unit": "%"}]}
{"smiles": "O=C(Nc1ccc(C(F)(F)F)cc1)c1cccc(S(=O)(=O)NC2CCN(CC3CCCCC3)C2)c1.O=C(O)C(F)(F)F", "note": "(configuration not stated)", "values": [{"measurement": "Inhibition", "setting": "Plasmodium falciparum [1]", "result": 98, "unit": "%"}, {"measurement": "Inhibition", "setting": "Plasmodium falciparum [2]", "result": 10, "unit": "%"}, {"measurement": "Inhibition", "setting": "HepG2", "result": 32, "unit": "%"}]}
{"smiles": "COc1ccc(C2CC(c3ccccc3)=NN2C(=O)c2ccc(Br)o2)cc1", "note": "(configuration not stated)", "values": [{"measurement": "Inhibition", "setting": "Plasmodium falciparum [1]", "result": 96, "unit": "%"}, {"measurement": "Inhibition", "setting": "Plasmodium falciparum [2]", "result": 45, "unit": "%"}, {"measurement": "Inhibition", "setting": "HepG2", "result": 6, "unit": "%"}]}
{"smiles": "CC(C)COc1ccc(Cl)cc1Nc1nc(-c2nc3ccccc3[nH]2)cs1.Cl", "values": [{"measurement": "Inhibition", "setting": "Plasmodium falciparum [1]", "result": 96, "unit": "%"}, {"measurement": "Inhibition", "setting": "Plasmodium falciparum [2]", "result": 29, "unit": "%"}, {"measurement": "Inhibition", "setting": "HepG2", "result": 2, "unit": "%"}]}
{"smiles": "CN(C)Cc1ccc(-c2ccc(NC(=O)c3ccc4c(=O)n(Cc5ccccc5)cnc4c3)cc2)cc1", "values": [{"measurement": "Inhibition", "setting": "Plasmodium falciparum [1]", "result": 100, "unit": "%"}, {"measurement": "Inhibition", "setting": "Plasmodium falciparum [2]", "result": 39, "unit": "%"}, {"measurement": "Inhibition", "setting": "HepG2", "result": 94, "unit": "%"}]}
{"smiles": "Cc1cc(=NN=CC=Cc2ccccc2)c2cc(F)ccc2[nH]1", "values": [{"measurement": "Inhibition", "setting": "Plasmodium falciparum [1]", "result": 100, "unit": "%"}, {"measurement": "Inhibition", "setting": "Plasmodium falciparum [2]", "result": 36, "unit": "%"}, {"measurement": "Inhibition", "setting": "HepG2", "result": 8, "unit": "%"}]}
